# Measurements as given in PubChem BioAssay (Tox21).
# Results filed as inconclusive are left out. Entries that show only a call come without a potency. The source made the active and inactive calls. The call rests on the fitted dose curve; in most records, active means well fitted cell-killing curve with a large enough effect in the repeat runs; inconclusive means weak or mixed curves, or effect the other way; inactive means flat fitted curve, though single readings scatter.
# Assay: cAMP Responsive Elements (CRE) small molecule antagonists, cell-based qHTS assay: qHTS cell viability counter screen (AID 2060913); further: nearly all actives have a fitted effect of over 40% in size
# Conditions: CRE-bla HEK293T viability, CellTiter-Glo luminescence, 5 h; series mostly up to 92.4 µM
# Outline: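 HEK293T CRE-bla, 2,000 cells/well, 18 h preincubation; cpd in DMSO + NKH477 0.25 uM final, 3 h 37 C/5% CO2; LiveBLAzer 2 h RT, then CellTiter-Glo 30 min RT, luminescence.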
# Potency means the concentration at half of the fitted maximal effect.
Compound,Potency,"viability change, negative = cytotoxic"
CN(C)CCCNCCCN,inactive,–
CC(C)(O)c1ccc(CNC(=O)c2cccnc2Oc2ccc(F)cc2)cc1,inactive,–
CC[C@H]1O[C@]2(CC[C@@H]1C)C[C@@H]1C[C@@H](C/C=C(\C)C[C@@H](C)/C=C/C=C3\CO[C@@H]4[C@H](O)C(C)=C[C@@H](C(=O)O1)[C@]34O)O2,30.4 µM (active),–
C=C1C[C@@]23CC[C@H]4[C@@](C)(CCC[C@@]4(C)C(=O)O[C@@H]4O[C@H](CO)[C@@H](O)[C@H](O)[C@H]4O)[C@@H]2CC[C@]1(O[C@@H]1O[C@H](CO)[C@@H](O)[C@H](O[C@@H]2O[C@H](CO)[C@@H](O)[C@H](O)[C@H]2O)[C@H]1O[C@@H]1O[C@H](CO)[C@@H](O)[C@H](O)[C@H]1O)C3,inactive,–
CC(C)[C@H](N)C(=O)OCCOCn1cnc2c(=O)[nH]c(N)nc21,inactive,–
Cc1oc(=O)oc1CN1CCN(c2cc3c(cc2F)c(=O)c(C(=O)O)c2n3C(C)S2)CC1 (stereo not given),inactive,–
COC(Cc1ccccc1)OC,inactive,–
NCCOCCOCCN,inactive,–
CCCN(CCC)C(=O)C(CCC(=O)OCCCN1CCN(CCOC(=O)Cc2c(C)n(C(=O)c3ccc(Cl)cc3)c3ccc(OC)cc23)CC1)NC(=O)c1ccccc1 (stereo not given),inactive,–
CC(=O)Oc1ccccc1C(=O)Nc1ncc([N+](=O)[O-])s1,7.5 µM (active),–
O=C(O)c1cc(Cl)cc(Cl)c1O,inactive,–
CCC(C(=O)OCCOCCN(CC)CC)c1ccccc1 (stereo not given),inactive,–
NCCNC(=O)c1ccc(Cl)cn1,inactive,–
N=c1nc(N2CCCCC2)cc(N)n1O,inactive,–
NCCCN(CCO)CCO,inactive,–
NC/C=C/C(=O)O,inactive,–
CCCCc1nc2cccnc2n1Cc1ccc(-c2ccccc2-c2nnn[nH]2)cc1,inactive,–
C[C@@H](CN1CC(=O)NC(=O)C1)N1CC(=O)NC(=O)C1,inactive,–
CC1=C(Br)C(=O)C(Br)=C/C1=C(/c1ccccc1S(=O)(=O)O)c1cc(Br)c(O)c(Br)c1C,inactive,–
Cc1cc(=O)c2c(O)c3c(O)cc(=O)c4c3c3c(cc(O)c1c23)C(C)(C)C=4O,–,-18.2% [at 18.9 µM] (inactive)

Compound,Potency,"viability change, negative = cytotoxic"
OCc1c[nH]c2ccccc12,inactive,–
OCC(O)CN1CCN(c2ccccc2)CC1 (stereo not given),inactive,–
CNCc1ccc(NC(=O)c2c[nH]c3c2C(=O)CCC3)cc1,inactive,–
COC(=O)c1cc(Cl)c(NC(C)=O)cc1OC,inactive,–
CCOC(=O)c1cc(=O)c2c(OCC(COc3cccc4oc(C(=O)OCC)cc(=O)c34)OC(=O)[C@@H](N)CCCCN)cccc2o1,inactive,–
CCC(CO)(CO)CO,inactive,–
CC(C)=CCC[C@H](C)CC=O,inactive,–
CSc1ccc(/C=C2/C(C)=C(CC(=O)O)c3cc(F)ccc32)cc1,inactive,–
O=S(=O)(O)c1ccc(Nc2nc(Nc3ccc(/C=C/c4ccc(Nc5nc(Nc6ccc(S(=O)(=O)O)cc6)nc(N(CCO)CCO)n5)cc4S(=O)(=O)O)c(S(=O)(=O)O)c3)nc(N(CCO)CCO)n2)cc1,inactive,–
COc1cc(C)nc(-n2nc(C)cc2OC)n1,inactive,–
O=S(=O)(O)c1ccccc1/C=C/c1ccc(-c2ccc(/C=C/c3ccccc3S(=O)(=O)O)cc2)cc1,inactive,–
Cc1ccc(N)c(S(=O)(=O)O)c1,inactive,–
COc1cc2c(cc1OC)-c1cc3ccc(OC)c(OC)c3c[n+]1CC2,inactive,–
Cc1onc(-c2ccccc2)c1-c1ccc(S(N)(=O)=O)cc1,inactive,–
CC(C)(C)NC(=O)[C@H]1CC[C@H]2[C@@H]3CC[C@H]4NC(=O)C=C[C@]4(C)[C@H]3CC[C@]12C,inactive,–
C=C1c2cccc(O)c2C(O)=C2C(=O)[C@]3(O)C(O)=C(C(N)=O)C(=O)[C@@H](N(C)C)[C@@H]3[C@@H](O)[C@H]12,inactive,–
CC[N+](CC)(CC)CCOc1ccc(/C=C/c2ccccc2)cc1,inactive,–
COP(=O)(O)OP(=O)(O)OC,inactive,–
COC(=O)c1c(Cl)c(Cl)c(C(=O)OC)c(Cl)c1Cl,inactive,–
CCCCCCCCCCCCCCNCCO,inactive,–
